In the supplement of paper PMC5662767:
Structures can show the parent of a compound that is named as a salt.

tested on: Drosophila S2 cl14 SmoIP sensor cells; test: normalized SmoIP GFP fluorescence (untreated unstimulated = 0%, untreated Hh-stimulated = 100%); higher = more Smo activation sensor fluorescence; conditions: stimulation: Hh conditioned medium (+Hh); compound concentration: 2 uM; 24 h
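Note: flow cytometry read-out as median GFP intensity of gated cells, compounds added 30 min before Hh-conditioned or mock medium, mock-treated cells serving as unstimulated baseline.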

With `N#C/C(=C(/N)Sc1ccc(N)cc1)c1ccccc1C(F)(F)F` as the compound, how does the “normalized SmoIP GFP fluorescence” value read?
Its value is 131%.

With `Cn1cncc1[C@@](N)(c1ccc(Cl)cc1)c1ccc2c(c1)c(-c1cccc(Cl)c1)cc(=O)n2C` as the compound, how does the “normalized SmoIP GFP fluorescence” value read?
The value was 141%.

For `CCN1CCN(c2ccc(Nc3cc(N(C)C(=O)Nc4c(Cl)c(OC)cc(OC)c4Cl)ncn3)cc2)CC1`, which “normalized SmoIP GFP fluorescence” value is on record?
Its value is 111%.

`CCc1ccc(/C=C2/SC(=S)NC2=O)cc1` was tested. Which “normalized SmoIP GFP fluorescence” value did it give?
The value was 105%.

Which “normalized SmoIP GFP fluorescence” value does the source give for `COc1cc(OC)c2c(=O)[nH]c(-c3cc(C)c(OCCO)c(C)c3)nc2c1` here?
Its value is 112%.

same assay, conditions: stimulation: mock conditioned medium (-Hh); compound concentration: 2 uM; 24 h

With `COc1cc(Nc2ncc(F)c(Nc3ccc4c(n3)NC(=O)C(C)(C)O4)n2)cc(OC)c1OC` [R406(free-base)] as the compound, how does the “normalized SmoIP GFP fluorescence” value read?
The value was 9.32%.

With `COc1cc2c(Oc3ccc4[nH]c(C)cc4c3F)ncnc2cc1OCCCN1CCCC1` [Cediranib] as the compound, how does the “normalized SmoIP GFP fluorescence” value read?
The value was 52.4%.

`CCNC(=O)c1noc(-c2cc(C(C)C)c(O)cc2O)c1-c1ccc(CN2CCOCC2)cc1` was tested. Which “normalized SmoIP GFP fluorescence” value did it give?
Its value is 32.9%.

Which “normalized SmoIP GFP fluorescence” value does the source give for `COc1cc2nccc(Oc3ccc(NC(=O)C4(C(=O)Nc5ccc(F)cc5)CC4)cc3)c2cc1OC` here?
The value was 3.51%.

With `OC[C@H]1O[C@@H](c2ccc(Cl)c(Cc3ccc(O[C@H]4CCOC4)cc3)c2)[C@H](O)[C@@H](O)[C@@H]1O` as the compound, how does the “normalized SmoIP GFP fluorescence” value read?
Its value is -7.78%.

`CCOC(=O)Nc1cc(-c2ccc(C)c(NS(C)(=O)=O)c2)nn2c(C)nnc12` [bromosporine] was tested. Which “normalized SmoIP GFP fluorescence” value did it give?
The value was 49.9%.

`N=C(N)Nc1ccc(C(=O)Oc2ccc3cc(C(=N)N)ccc3c2)cc1` [Nafamostat-mesylate] was tested. Which “normalized SmoIP GFP fluorescence” value did it give?
Its value is 16.2%.

How did the “normalized SmoIP GFP fluorescence” value turn out when `CN1CCN(CCOc2cc(OC3CCOCC3)c3c(Nc4c(Cl)ccc5c4OCO5)ncnc3c2)CC1` was run?
Its value is 10.4%.

With `CC(C)C[C@H](NC(=O)[C@@H](NC(=O)c1cccc(-c2ccccc2)n1)[C@@H](C)O)B(O)O` as the compound, how does the “normalized SmoIP GFP fluorescence” value read?
The value was 64.4%.

For `N#C/C(=C(/N)Sc1ccc(N)cc1)c1ccccc1C(F)(F)F`, which “normalized SmoIP GFP fluorescence” value is on record?
Its value is 10.2%.

With `NC(=O)c1cn(Cc2c(F)cccc2F)nn1` [Rufinamide] as the compound, how does the “normalized SmoIP GFP fluorescence” value read?
Its value is 1.89%.

`CC(C)CCNC(=O)C(CC(C)C)NC(=O)C1OC1C(=O)O` (stereo not drawn) [loxistatin-acid-e-64c] was tested. Which “normalized SmoIP GFP fluorescence” value did it give?
The value was 34.9%.

With `Cc1cn([C@H]2C=C[C@@H](CO)O2)c(=O)[nH]c1=O` [Stavudine] as the compound, how does the “normalized SmoIP GFP fluorescence” value read?
The value was -2.1%.

For `Oc1nc(-c2ccc(C(F)(F)F)cc2)nc2c1CSCC2`, which “normalized SmoIP GFP fluorescence” value is on record?
Its value is 5.66%.

Which “normalized SmoIP GFP fluorescence” value does the source give for `O=C(Nc1c[nH]nc1-c1nc2ccc(CN3CCOCC3)cc2[nH]1)NC1CC1` here?
The value was 94.8%.

Which “normalized SmoIP GFP fluorescence” value does the source give for `Nc1ccc(C(=O)Nc2cccc(-c3nc(N4CCOCC4)c4oc5ncccc5c4n3)c2)cn1` here?
The value was 5.45%.

Which “normalized SmoIP GFP fluorescence” value does the source give for `COCCCC/C(=N\OCCN)c1ccc(C(F)(F)F)cc1` [Fluvoxamine-maleate] here?
The value was 11%.

Which “normalized SmoIP GFP fluorescence” value does the source give for `Cn1cncc1[C@@](N)(c1ccc(Cl)cc1)c1ccc2c(c1)c(-c1cccc(Cl)c1)cc(=O)n2C` here?
The value was 43.9%.

With `Cc1nc(N)sc1-c1ccnc(Nc2ccc(N3CCOCC3)cc2)n1` as the compound, how does the “normalized SmoIP GFP fluorescence” value read?
The value was 94.3%.

How did the “normalized SmoIP GFP fluorescence” value turn out when `CCN1CCN(c2ccc(Nc3cc(N(C)C(=O)Nc4c(Cl)c(OC)cc(OC)c4Cl)ncn3)cc2)CC1` was run?
The value was -12.7%.

For `N#C/C(=C\c1ccc(O)c(O)c1)C(=O)NCc1ccccc1`, which “normalized SmoIP GFP fluorescence” value is on record?
The value was 9.54%.

How did the “normalized SmoIP GFP fluorescence” value turn out when `C[C@]12C=CC(=O)N[C@@H]1CC[C@@H]1[C@@H]2CC[C@]2(C)[C@@H](C(=O)Nc3cc(C(F)(F)F)ccc3C(F)(F)F)CC[C@@H]12` [Dutasteride] was run?
Its value is 4.26%.

For `CN(C)C(=O)c1ccc(S(=O)(=O)c2ccc(NC(=O)[C@@](C)(O)C(F)(F)F)c(Cl)c2)cc1`, which “normalized SmoIP GFP fluorescence” value is on record?
Its value is -2.1%.

`CCOC(=O)[C@H]1O[C@@H]1C(=O)N[C@@H](CC(C)C)C(=O)NCCC(C)C` [Aloxistatin] was tested. Which “normalized SmoIP GFP fluorescence” value did it give?
Its value is 3.51%.

`COc1ccc(-c2nc(N3CCOCC3)c3sc(CN(C)c4ncc(C(=O)NO)cn4)cc3n2)cn1` [cudc-907] was tested. Which “normalized SmoIP GFP fluorescence” value did it give?
Its value is 82.3%.

`COc1cc2/c(=N/c3ccc(Br)cc3F)nc[nH]c2cc1OCC1CCN(C)CC1` [Vandetanib] was tested. Which “normalized SmoIP GFP fluorescence” value did it give?
Its value is 60.9%.

How did the “normalized SmoIP GFP fluorescence” value turn out when `C=C1C(=O)O[C@@H]2/C=C(\C)CC/C=C(\C)CC[C@@H]12` [Costunolide] was run?
Its value is 27.4%.

Which “normalized SmoIP GFP fluorescence” value does the source give for `OC(CCN1CCCCC1)(c1ccccc1)C1CC2C=CC1C2` (stereo not drawn) [Biperiden-hydrochloride] here?
Its value is 2.64%.

With `Cc1ccc(-n2nc(C(C)(C)C)cc2NC(=O)Nc2ccc(OCCN3CCOCC3)c3ccccc23)cc1` [BIRB-796-(Doramapimod)] as the compound, how does the “normalized SmoIP GFP fluorescence” value read?
Its value is 72.2%.

How did the “normalized SmoIP GFP fluorescence” value turn out when `COc1cc2c(Nc3ccc(NC(=O)c4ccccc4)cc3)ncnc2cc1OCCCN1CCOCC1` was run?
Its value is 6.52%.

`c1cn2cc(-c3ccc4cn[nH]c4c3)nc(Nc3ccc(N4CCOCC4)cc3)c2n1` was tested. Which “normalized SmoIP GFP fluorescence” value did it give?
Its value is 2.97%.

`NC(=S)N/N=C/c1ncccc1N` [triapine] was tested. Which “normalized SmoIP GFP fluorescence” value did it give?
The value was -3.71%.

For `CCN(CC)CC(=O)Nc1c(C)cccc1C` [Lidocaine], which “normalized SmoIP GFP fluorescence” value is on record?
The value was 2.97%.
